Measured values reported in PubChem BioAssay (NCI).
About 79,000 compounds went through this panel and 15% of them were active in at least one assay; those are over-represented in the sample as a whole. Calls of active or inactive are those of the source. Rule as the data show it: active = growth inhibition above about 70%; inactive = the rest.

Key:
[1] = NCI Yeast Anticancer Drug Screen. Data for the rad52 strain (AID 147);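 also: 0% = growth of vehicle-treated control cultures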; settings: S. cerevisiae rad52 mutant growth inhibition, active compounds read high
Outline: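 Vehicle-treated cultures served as the reference for growth inhibition of compound-exposed yeast bearing a DNA repair mutation.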

[2] = NCI Yeast Anticancer Drug Screen. Data for the wt1 strain (AID 149);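 also: 0% = growth of vehicle-treated wt1 cultures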; settings: S. cerevisiae wt1 strain (SPY 50644) growth inhibition, active compounds read high
Outline: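 Vehicle-normalised growth inhibition; strain wt1; compound exposure.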

[3] = NCI Yeast Anticancer Drug Screen. Data for the mgt1 strain (AID 153); settings: S. cerevisiae mgt1 mutant growth inhibition, active compounds read high
Outline: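 mgt1 strain exposed; growth vs vehicle control recorded as inhibition.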

[4] = NCI Yeast Anticancer Drug Screen. Data for the rad50 strain (AID 155);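 also: 0% = growth of vehicle-only cultures of the same strain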; settings: S. cerevisiae rad50 strain growth inhibition, active compounds read high
Outline: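 A DNA repair-deficient yeast mutant serves as the test organism; compound-induced growth inhibition is calculated against vehicle-treated cells.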

[5] = NCI Yeast Anticancer Drug Screen. Data for the mec2-1 strain (AID 157); settings: S. cerevisiae mec2-1 strain, active compounds read high
Outline: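 Vehicle-treated cultures served as reference for growth inhibition of compound-exposed mec2-1 yeast.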

[6] = NCI Yeast Anticancer Drug Screen. Data for the rad14 strain (AID 159);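 also: 0% = growth of vehicle-treated control cultures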; settings: S. cerevisiae rad14 strain growth inhibition, active compounds read high
Outline: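 Vehicle-treated cultures served as the baseline for growth inhibition of a DNA repair-mutant yeast strain exposed to each compound.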

[7] = NCI Yeast Anticancer Drug Screen. Data for the sgs1 mgt1 strain (AID 161);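 also: 0% = growth of cultures given vehicle only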; settings: S. cerevisiae sgs1 mgt1 strain, active compounds read high
Outline: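 Genetically altered yeast, compound exposure, growth inhibition relative to vehicle.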

[8] = NCI Yeast Anticancer Drug Screen. Data for the CLN2oe strain (AID 163);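 also: 0% = growth of vehicle-only control cultures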; settings: S. cerevisiae CLN2oe strain, active compounds read high
Outline: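 Inhibition relative to vehicle-treated yeast is reported. Cells: strain with genetic alteration in cell-cycle control, grown with compound.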

[9] = NCI Yeast Anticancer Drug Screen. Data for the cln2 rad14 strain (AID 165);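 also: 0% = growth equal to vehicle treated cultures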; settings: S. cerevisiae cln2 rad14 strain, active compounds read high
Outline: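 Each compound was tested on cln2 rad14 yeast. Inhibition of growth was calculated against vehicle-exposed controls.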

[10] = NCI Yeast Anticancer Drug Screen. Data for the bub3 strain (AID 167); settings: S. cerevisiae bub3 mutant strain, active compounds read high
Outline: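 Inhibition values come from growth of compound-treated mutant yeast normalised to vehicle-treated controls.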

[11] = NCI Yeast Anticancer Drug Screen. Data for the wt2 strain (AID 169);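 also: 0% = growth of vehicle-treated yeast cultures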; settings: S. cerevisiae wt2 strain growth inhibition, active compounds read high
Outline: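 Inhibition of yeast growth was determined after compound treatment, normalised to controls receiving only vehicle.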

[12] = NCI Yeast Anticancer Drug Screen. Data for the mlh1 strain (AID 171);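 also: 0% = growth of vehicle-treated control cultures of the same strain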; settings: S. cerevisiae mlh1 strain growth inhibition, active compounds read high
Outline: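 Vehicle-normalised growth inhibition of a repair- or checkpoint-altered yeast strain following compound treatment.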

[13] = NCI Yeast Anticancer Drug Screen. Data for the sgs1 strain (AID 173);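 also: 0% = growth of vehicle-only control cultures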; settings: S. cerevisiae sgs1 mutant, active compounds read high
Outline: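 Screen format: yeast with repair or checkpoint alterations, compound exposure, growth read relative to vehicle.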

[14] = NCI Yeast Anticancer Drug Screen. Data for the mlh1 rad18 strain (AID 175); settings: S. cerevisiae mlh1 rad18 strain growth inhibition, active compounds read high
Outline: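 Vehicle-treated cultures served as the reference for growth inhibition in a yeast strain carrying DNA damage repair alterations exposed to each compound.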

[15] = NCI Yeast Anticancer Drug Screen. Data for the rad18 strain (AID 177); settings: S. cerevisiae rad18 mutant growth inhibition, active compounds read high
Outline: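 Test articles were incubated with altered yeast defective in DNA damage repair. Results are given as inhibition of growth versus vehicle.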

[16] = NCI Yeast Anticancer Drug Screen. Data for the rad50EPP+ strain (AID 151);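 also: 0% = growth of vehicle-treated control cultures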; settings: S. cerevisiae rad50 mutant strain, active compounds read high
Outline: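 In this screen, rad50EPP+ yeast were exposed to compounds. Growth inhibition was scored against vehicle-treated controls.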

[17] = at 5.0 µM (retest, dose inferred, filed as 0.5)
[18] = at 50.0 µM (retest, dose inferred, filed as 5.0)

Measured: growth inhibition

c1ccc(N=c2nc(N3CCOCC3)ss2)cc1
active: [1]; at 33.0 µM 98% | [1]; at 100.0 µM 99% | [2]; at 33.0 µM 98% | [2]; at 100.0 µM 98% | [3]; at 11.0 µM 71% | [3]; at 33.0 µM 99% | [3]; at 100.0 µM 99% | [4]; at 33.0 µM 99% | [4]; [18] 99% | [4]; at 50.0 µM 98.6% | [4]; at 100.0 µM 99% | [5]; at 33.0 µM 99% | [5]; [18] 100% | [5]; at 50.0 µM 99.7% | [5]; at 100.0 µM 99% | [6]; at 33.0 µM 99% | [6]; at 100.0 µM 99% | [7]; [18] 100% | [7]; at 50.0 µM 98.7% | [8]; at 33.0 µM 87% | [8]; at 100.0 µM 98% | [9]; [18] 99% | [9]; at 50.0 µM 93.4% | [10]; at 33.0 µM 99% | [10]; [18] 99% | [10]; at 50.0 µM 99.3% | [10]; at 100.0 µM 99% | [11]; at 33.0 µM 98% | [11]; at 100.0 µM 99% | [12]; at 11.0 µM 73% | [12]; at 33.0 µM 99% | [12]; at 100.0 µM 99% | [13]; at 11.0 µM 87% | [13]; at 33.0 µM 99% | [13]; at 100.0 µM 99% | [14]; [18] 98% | [14]; at 50.0 µM 98.4% | [15]; at 33.0 µM 99% | [15]; at 100.0 µM 94%
inactive: [1]; at 1.2 µM -3% | [1]; at 3.7 µM 3% | [1]; at 11.0 µM 27% | [2]; at 1.2 µM -3% | [2]; at 3.7 µM 4% | [2]; at 11.0 µM 15% | [3]; at 1.2 µM -3% | [3]; at 3.7 µM 11% | [4]; at 1.2 µM -6% | [4]; at 3.7 µM 6% | [4]; [17] 19% | [4]; at 11.0 µM 51% | [5]; at 1.2 µM -4% | [5]; at 3.7 µM 7% | [5]; [17] 14% | [5]; at 11.0 µM 37% | [6]; at 1.2 µM -3% | [6]; at 3.7 µM 13% | [6]; at 11.0 µM 61% | [7]; [17] 58% | [8]; at 1.2 µM -11% | [8]; at 3.7 µM -13% | [8]; at 11.0 µM 3% | [9]; [17] -5% | [10]; at 1.2 µM -5% | [10]; at 3.7 µM 5% | [10]; [17] 8% | [10]; at 11.0 µM 56% | [11]; at 1.2 µM -1% | [11]; at 3.7 µM 18% | [11]; at 11.0 µM 53% | [12]; at 1.2 µM -1% | [12]; at 3.7 µM 14% | [13]; at 1.2 µM 7% | [13]; at 3.7 µM 37% | [14]; [17] 26% | [15]; at 1.2 µM 0% | [15]; at 3.7 µM 18% | [15]; at 11.0 µM 64%

CC1=C(N2CC2)C(=O)c2ccccc2C1=O
active: [1]; at 100.0 µM 97% | [16]; at 33.0 µM 79% | [16]; at 100.0 µM 96% | [4]; at 33.0 µM 70% | [4]; [18] 84% | [4]; at 100.0 µM 97% | [7]; [18] 72% | [15]; at 3.7 µM 72% | [15]; at 11.0 µM 91% | [15]; at 33.0 µM 96% | [15]; at 100.0 µM 98%
inactive: [1]; at 1.2 µM 1% | [1]; at 3.7 µM 11% | [1]; at 11.0 µM 22% | [1]; at 33.0 µM 69% | [2]; at 1.2 µM -5% | [2]; at 3.7 µM -6% | [2]; at 11.0 µM -6% | [2]; at 33.0 µM -2% | [2]; at 100.0 µM 41% | [16]; at 1.2 µM 5% | [16]; at 3.7 µM 16% | [16]; at 11.0 µM 48% | [3]; at 1.2 µM 0% | [3]; at 3.7 µM -49% | [3]; at 11.0 µM 2% | [3]; at 33.0 µM 13% | [3]; at 100.0 µM 36% | [4]; at 1.2 µM 1% | [4]; at 3.7 µM 1% | [4]; [17] -103% | [4]; at 11.0 µM 23% | [4]; at 50.0 µM 53.7% | [5]; at 1.2 µM 4% | [5]; at 3.7 µM 3% | [5]; [17] -46% | [5]; at 11.0 µM 6% | [5]; at 33.0 µM 11% | [5]; [18] 4% | [5]; at 50.0 µM 19.8% | [5]; at 100.0 µM 49% | [7]; [17] -41% | [7]; at 50.0 µM 43% | [9]; [17] -60% | [9]; [18] 48% | [9]; at 50.0 µM -6.55% | [10]; at 1.2 µM -3% | [10]; at 3.7 µM -2% | [10]; [17] -64% | [10]; at 11.0 µM 2% | [10]; at 33.0 µM 16% | [10]; [18] 16% | [10]; at 50.0 µM -8.05% | [10]; at 100.0 µM 66% | [11]; at 1.2 µM 0% | [11]; at 3.7 µM 1% | [11]; at 11.0 µM 2% | [11]; at 33.0 µM 0% | [11]; at 100.0 µM 34% | [12]; at 1.2 µM 7% | [12]; at 3.7 µM -3% | [12]; at 11.0 µM 2% | [12]; at 33.0 µM 9% | [12]; at 100.0 µM 64% | [14]; [17] -99% | [14]; [18] 65% | [14]; at 50.0 µM 46.2% | [15]; at 1.2 µM 36%
